{
  "source": "the supplement of paper PMC8728848",
  "binders": {"B1": {"name": "PX9961KLbvu-535-38-535 (Bacteroides vulgatus) (protein)", "chain": "DKAYTDAESYTKGLHKIYSVWALSGQDGSSSSDISGLDAGNTALLRCWWTLQEQPTDEMKNAWNDAWCTEVNYMTWTTNKVEPIEGVYQRCMYIVALVNEFLKNIPNAPESIDKESYIAQARFNRAFAYYVLMDMFALPPFITEKNYSIEPAPLSREDLFNWIEAELNEIKPNLPSPRSEYGVADQAVASALLARMYLNAEIYTGKARYTECINACNEVIKAGYQLADNYADLFKADNGENPDTKKEIIYPIIFDGDKTQSWGMAAIIIGARGAEDKDVLLAHSGVDQGWAGFRATSNLVHLFDFQNDEEPKASEIQDKRGIFYDKGRSIDITSSVSGTFETEGWSVFKFSNLNSNGQPGKNTLWVDTDFPMFRLGDIYLMYAEAVARGGEGSKASAVEYINALRKRAYGDDKHNISENWLEENNFRNLLDERGRELYWEGIRRTDLVRFDLLTSGSYTWDFKGGINTGVGVNKRYNVYPIPVTDLTVNGNLQQNEGY"}},
  "experiment_in_all_cases": "glycan array binding signal (z-score within array); higher = stronger binding",
  "settings_in_all_cases": "glycan notation: IUPAC condensed, linker removed",
  "key": {"Gal3S(b1-3)GalNAc": {"biological_target": "Gal3S(b1-3)GalNAc", "how_it_was_run": "(§1)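 The Consortium for Functional Glycomics database supplied 3228 glycan arrays, of which those lacking an available protein sequence were dropped. The binding signal, a within-array Z-score, was averaged across arrays of the same protein sequence and across linkers. Negative scores can be read as non-binding.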"}, "Gal3S(b1-4)Glc": {"biological_target": "Gal3S(b1-4)Glc", "how_it_was_run": "as §1"}, "Gal6S(b1-3)GlcNAc": {"biological_target": "Gal6S(b1-3)GlcNAc", "how_it_was_run": "as §1"}, "Gal6S(b1-3)GlcNAc6S": {"biological_target": "Gal6S(b1-3)GlcNAc6S", "how_it_was_run": "as §1"}, "GalNAc(b1-3)GalNAc": {"biological_target": "GalNAc(b1-3)GalNAc", "how_it_was_run": "as §1"}, "[1]": {"biological_target": "GalNAc(b1-4)GlcNAc(b1-3)GalNAc(b1-4)GlcNAc", "how_it_was_run": "as §1"}, "Glc(b1-4)Glc": {"biological_target": "Glc(b1-4)Glc", "how_it_was_run": "as §1"}, "GlcA(b1-3)Gal": {"biological_target": "GlcA(b1-3)Gal", "how_it_was_run": "as §1"}, "[2]": {"biological_target": "GlcA3S(b1-3)Gal(b1-4)GlcNAc(b1-3)Gal(b1-4)Glc", "how_it_was_run": "as §1"}, "[3]": {"biological_target": "GlcNAc(a1-4)Gal(b1-4)GlcNAc(b1-3)Gal(b1-4)[Fuc(a1-3)]GlcNAc(b1-3)Gal(b1-4)[Fuc(a1-3)]GlcNAc", "how_it_was_run": "as §1"}, "[4]": {"biological_target": "GlcNAc(b1-2)Gal(b1-3)GalNAc", "how_it_was_run": "as §1"}, "[5]": {"biological_target": "GlcNAc(b1-2)Man(a1-3)[GlcNAc(b1-2)Man(a1-6)]Man(b1-4)GlcNAc(b1-4)GlcNAc", "how_it_was_run": "as §1"}, "[6]": {"biological_target": "GlcNAc(b1-2)[GlcNAc(b1-4)]Man(a1-3)[GlcNAc(b1-4)][GlcNAc(b1-2)Man(a1-6)]Man(b1-4)GlcNAc(b1-4)GlcNAc", "how_it_was_run": "as §1"}, "[7]": {"biological_target": "GlcNAc(b1-2)[GlcNAc(b1-6)]Man(a1-6)[GlcNAc(b1-2)Man(a1-3)]Man(b1-4)GlcNAc(b1-4)[Fuc(a1-6)]GlcNAc", "how_it_was_run": "as §1"}, "[8]": {"biological_target": "GlcNAc(b1-3)Gal(b1-4)GlcNAc(b1-3)Gal(b1-4)GlcNAc(b1-2)Man(a1-3)[GlcNAc(b1-3)Gal(b1-4)GlcNAc(b1-3)Gal(b1-4)GlcNAc(b1-2)Man(a1-6)]Man(b1-4)GlcNAc(b1-4)[Fuc(a1-6)]GlcNAc", "how_it_was_run": "as §1"}, "[9]": {"biological_target": "GlcNAc(b1-3)Gal(b1-4)GlcNAc(b1-3)Gal(b1-4)GlcNAc(b1-3)Gal(b1-4)GlcNAc(b1-3)Gal(b1-4)GlcNAc(b1-2)[GlcNAc(b1-3)Gal(b1-4)GlcNAc(b1-3)Gal(b1-4)GlcNAc(b1-3)Gal(b1-4)GlcNAc(b1-3)Gal(b1-4)GlcNAc(b1-6)]Man(a1-6)[GlcNAc(b1-3)Gal(b1-4)GlcNAc(b1-3)Gal(b1-4)GlcNAc(b1-3)Gal(b1-4)GlcNAc(b1-3)Gal(b1-4)GlcNAc(b1-2)Man(a1-3)]Man(b1-4)GlcNAc(b1-4)[Fuc(a1-6)]GlcNAc", "how_it_was_run": "as §1"}, "[10]": {"biological_target": "GlcNAc(b1-3)[GlcNAc(b1-4)][GlcNAc(b1-6)]GlcNAc", "how_it_was_run": "as §1"}, "[11]": {"biological_target": "GlcNAc(b1-4)GlcNAc(b1-4)GlcNAc(b1-4)GlcNAc(b1-4)GlcNAc", "how_it_was_run": "as §1"}, "Man(a1-3)[Man(a1-6)]Man": {"biological_target": "Man(a1-3)[Man(a1-6)]Man", "how_it_was_run": "as §1"}, "[12]": {"biological_target": "Man(a1-3)[Man(a1-6)]Man(a1-6)[Man(a1-2)Man(a1-3)]Man(b1-4)GlcNAc(b1-4)GlcNAc", "how_it_was_run": "as §1"}, "[13]": {"biological_target": "Neu5Ac(a2-3)Gal(b1-3)[Fuc(a1-4)]GlcNAc", "how_it_was_run": "as §1"}, "[14]": {"biological_target": "Neu5Ac(a2-3)Gal(b1-3)]Neu5Ac(a2-3)Gal(b1-4)]GlcNAc", "how_it_was_run": "as §1"}, "[15]": {"biological_target": "Neu5Ac(a2-3)Gal(b1-4)GlcNAc(b1-2)Man(a1-3)[GlcNAc(b1-4)][Neu5Ac(a2-3)Gal(b1-4)GlcNAc(b1-2)Man(a1-6)]Man(b1-4)GlcNAc(b1-4)GlcNAc", "how_it_was_run": "as §1"}, "[16]": {"biological_target": "Neu5Ac(a2-3)Gal(b1-4)GlcNAc(b1-2)Man(a1-3)[Neu5Ac(a2-3)Gal(b1-4)GlcNAc(b1-2)Man(a1-6)]Man(b1-4)GlcNAc(b1-4)[Fuc(a1-6)]GlcNAc", "how_it_was_run": "as §1"}, "[17]": {"biological_target": "Neu5Ac(a2-3)Gal(b1-4)GlcNAc(b1-3)Gal(b1-4)GlcNAc(b1-3)Gal(b1-4)GlcNAc", "how_it_was_run": "as §1"}, "[18]": {"biological_target": "Neu5Ac(a2-3)Gal(b1-4)[Fuc(a1-3)]GlcNAc(b1-3)GalNAc", "how_it_was_run": "as §1"}, "[19]": {"biological_target": "Neu5Ac(a2-8)Neu5Gc(a2-3)Gal(b1-4)GlcNAc", "how_it_was_run": "as §1"}},
  "note": "The full list was thinned out, with the strongest signals kept by preference.",
  "data": [
    {"binder": "B1", "values": [
      {"measurement": "glycan array binding signal (z-score)", "setting": "Gal3S(b1-3)GalNAc", "result": -0.326},
      {"measurement": "glycan array binding signal (z-score)", "setting": "Gal3S(b1-4)Glc", "result": 1.38},
      {"measurement": "glycan array binding signal (z-score)", "setting": "Gal6S(b1-3)GlcNAc", "result": 0.63},
      {"measurement": "glycan array binding signal (z-score)", "setting": "Gal6S(b1-3)GlcNAc6S", "result": 1.44},
      {"measurement": "glycan array binding signal (z-score)", "setting": "GalNAc(b1-3)GalNAc", "result": -0.606},
      {"measurement": "glycan array binding signal (z-score)", "setting": "[1]", "result": -0.094},
      {"measurement": "glycan array binding signal (z-score)", "setting": "Glc(b1-4)Glc", "result": -0.497},
      {"measurement": "glycan array binding signal (z-score)", "setting": "GlcA(b1-3)Gal", "result": -0.742},
      {"measurement": "glycan array binding signal (z-score)", "setting": "[2]", "result": -0.814},
      {"measurement": "glycan array binding signal (z-score)", "setting": "[3]", "result": 0.673},
      {"measurement": "glycan array binding signal (z-score)", "setting": "[4]", "result": 0.183},
      {"measurement": "glycan array binding signal (z-score)", "setting": "[5]", "result": -0.632},
      {"measurement": "glycan array binding signal (z-score)", "setting": "[6]", "result": 1.4},
      {"measurement": "glycan array binding signal (z-score)", "setting": "[7]", "result": 0.105},
      {"measurement": "glycan array binding signal (z-score)", "setting": "[8]", "result": 1.82},
      {"measurement": "glycan array binding signal (z-score)", "setting": "[9]", "result": 1.39},
      {"measurement": "glycan array binding signal (z-score)", "setting": "[10]", "result": -0.666},
      {"measurement": "glycan array binding signal (z-score)", "setting": "[11]", "result": -0.429},
      {"measurement": "glycan array binding signal (z-score)", "setting": "Man(a1-3)[Man(a1-6)]Man", "result": -0.077},
      {"measurement": "glycan array binding signal (z-score)", "setting": "[12]", "result": 0.357},
      {"measurement": "glycan array binding signal (z-score)", "setting": "[13]", "result": 1.01},
      {"measurement": "glycan array binding signal (z-score)", "setting": "[14]", "result": -0.578},
      {"measurement": "glycan array binding signal (z-score)", "setting": "[15]", "result": -0.451},
      {"measurement": "glycan array binding signal (z-score)", "setting": "[16]", "result": 0.475},
      {"measurement": "glycan array binding signal (z-score)", "setting": "[17]", "result": -0.106},
      {"measurement": "glycan array binding signal (z-score)", "setting": "[18]", "result": 0.19},
      {"measurement": "glycan array binding signal (z-score)", "setting": "[19]", "result": 19.4}
    ]}
  ]
}
